Calls of active or inactive are those of the source.

Results on 13 compounds are retold here after PubChem BioAssay.

The target of one experiment is Albumin (Bos taurus) (UniProt P02769). Put plainly: compounds binding labelled BSA control protein – biochemical, small-molecule microarray, Alexa647 label, 635/667 nm fluorescence, artefact control for SMM control protein annotation, profiling panel (AID 1118).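 Also: score merges 667 nm emission intensity and signal-to-noise per printed compound spot.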 The settings on record: BSA-A647 binding, fluorescence 635 nm, higher = more signal.
Sequence of Albumin (Bos taurus) (P02769 whole entry, looked up): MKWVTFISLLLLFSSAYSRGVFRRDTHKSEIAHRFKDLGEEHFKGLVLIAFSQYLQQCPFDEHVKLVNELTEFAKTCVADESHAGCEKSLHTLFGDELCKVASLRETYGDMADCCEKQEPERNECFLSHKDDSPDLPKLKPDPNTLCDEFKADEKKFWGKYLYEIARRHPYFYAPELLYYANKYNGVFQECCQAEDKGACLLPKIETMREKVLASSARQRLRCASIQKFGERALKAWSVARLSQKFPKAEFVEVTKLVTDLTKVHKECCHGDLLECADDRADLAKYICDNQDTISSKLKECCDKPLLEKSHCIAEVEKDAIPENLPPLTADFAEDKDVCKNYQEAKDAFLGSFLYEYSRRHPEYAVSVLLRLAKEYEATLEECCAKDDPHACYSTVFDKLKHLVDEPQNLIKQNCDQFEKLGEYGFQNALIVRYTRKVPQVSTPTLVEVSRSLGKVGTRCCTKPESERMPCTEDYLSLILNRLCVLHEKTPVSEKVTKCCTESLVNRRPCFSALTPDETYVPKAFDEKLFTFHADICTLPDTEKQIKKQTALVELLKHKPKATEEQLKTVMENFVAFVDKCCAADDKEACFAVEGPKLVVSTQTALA
A short description of experiment [1]: probe aXIP binding to arrayed compounds – biochemical, NeuroSMM set, 635/667 nm fluorescence, primary screen (AID 1119).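 Also: probe is the protein aXip251-270 applied at 1 µg/mL to compound-printed slides; binding of probe to printed compounds measured as 667 nm fluorescence plus signal to noise.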 The settings on record: small-molecule microarray, higher = more signal, called active from +8 up or from −8 down.
The nature of experiment [2]: probe aNOTCH3 binding on compound microarray – biochemical, small-molecule microarray, 635/667 nm fluorescence, primary screen (AID 1120).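 Also: probe is a biotin-tagged antibody raised against NOTCH3 rather than NOTCH3 protein; score merges spot fluorescence near 667 nm with spot signal to noise.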 The settings on record: higher = more signal.
Experiment [3] in a line: probe aNOTCH2 binding on compound microarray – biochemical, small-molecule microarray, 635/667 nm fluorescence, primary screen (AID 1121).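 Also: score merges feature fluorescence read at 667 nm with its signal to noise.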 The settings on record: higher = more signal.
Experiment [4] deals with Carbonic anhydrase 2 (Homo sapiens) (UniProt P00918). Put plainly: compounds binding carbonic anhydrase 2 – biochemical, small-molecule microarray, Alexa647-labelled CAII, profiling panel (AID 1122). The settings on record: CAII-A647 binding fluorescence, higher = more signal.
Experiment [5] in a line: COS7 lysate on small-molecule microarray, probe aHis, 635 nm (AID 1123).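 Also: z-score combines 667nm fluorescence intensity with signal-to-noise per printed compound spot.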 The settings on record: COS7 cell lysate, fluorescence, higher = more signal.
Experiment [6] is described as follows: probe aLAP1 signal on lysate-treated microarray – cell lysate, small-molecule microarray, COS7 lysate, primary screen (AID 1124).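 Also: lysate comes from COS7 cells expressing LAP1 and is applied at 0.3 µg/mL; score merges spot fluorescence near 667 nm with signal-to-noise over triplicate slides.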 The settings on record: probe aLAP1, fluorescence, higher = more signal.
A further experiment deals with Sam68 (KHDRBS1). Kind of experiment: compounds binding KHDRBS1 protein – biochemical, small-molecule microarray, 635 nm fluorescence, primary screen (AID 1125).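 Also: score merges 667 nm channel intensity with signal to noise over triplicate slides.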 The settings on record: higher = more signal.
For experiment [7], the system named is Chordin-like protein 2 (CHRDL2). Put plainly: compounds binding chordin-like 2 – biochemical, small-molecule microarray, 635 nm fluorescence, primary screen (AID 1126).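 Also: printed compound slides probed with Chrdl2 protein at 4 µg/mL for 1 h at 4 C; score merges 667 nm emission intensity with signal to noise over three replicate slides.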 The settings on record: fluorescence 635 nm, higher = more signal.
Experiment [8] concerns the target Concanavalin-A (Canavalia ensiformis) (UniProt P02866). Put plainly: compounds binding concanavalin A lectin – biochemical, small-molecule microarray, Alexa647 label, 635 nm, artefact control for SMM control protein annotation, primary screen (AID 1127).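 Also: z combines 667 nm emission intensity with signal-to-noise across three replicate slides.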 The settings on record: ConA-A647 binding fluorescence, higher = more signal.

Sequence of Concanavalin-A (Canavalia ensiformis) (P02866 whole entry, looked up): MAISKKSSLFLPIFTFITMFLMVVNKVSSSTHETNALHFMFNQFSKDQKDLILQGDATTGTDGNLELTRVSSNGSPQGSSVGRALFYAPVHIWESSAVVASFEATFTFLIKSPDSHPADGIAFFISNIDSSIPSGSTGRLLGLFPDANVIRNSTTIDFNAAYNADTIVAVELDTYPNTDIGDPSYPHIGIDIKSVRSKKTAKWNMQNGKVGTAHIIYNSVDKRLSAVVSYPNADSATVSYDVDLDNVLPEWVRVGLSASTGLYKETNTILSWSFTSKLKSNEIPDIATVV

Take `COC(=O)C[C@H]1O[C@]2(C(=O)N(C)c3ccccc32)[C@@H](C)[C@@H]1[Si](C)(C)c1ccccc1`: the composite z-score in the experiment with Albumin (Bos taurus) is -0.0967; in experiment [2] it was 0.16; in [3] it was -0.171; in experiment [4], 0.288; in [5] it was 0.198; in experiment [6] it was 0.216. Besides, the composite z-score in the experiment with Sam68 (KHDRBS1) worked out at 0.898; in experiment [7] it was 0.816; in [8], 0.593. Besides, the composite Z-score in experiment [1] is -0.142 (inactive).
Consider `C=C(CCCC)C(=O)CC[C@@H](OC(C)=O)c1ccc(OCCO)cc1`, for which the composite z-score with Albumin (Bos taurus) is -0.267; in [2] it was 0.15; in [3], -0.117; in experiment [4] it was 0.628; in experiment [5] it was 0.143; in experiment [6], 1.21. The composite z-score in the experiment with Sam68 (KHDRBS1) was -0.135; in experiment [7], 0.523; in experiment [8] it was 0.397. For the same compound, the composite Z-score in experiment [1] was 3.19 (inactive).
Take `O=C(N1CCOCC1)[C@]1(CCS(=O)(=O)c2ccccc2)N=C(c2ccc(OCCCO)cc2)O[C@@H]1c1ccccc1`: the composite z-score in the experiment with Albumin (Bos taurus) was 1.03; in experiment [2], 0.149; in [3], -0.0256; in [4] it was 0.441; in [5], 2.86; in [6], 0.473. Besides, the composite z-score in the experiment on Sam68 (KHDRBS1) is 1.31; in [7] it was -0.62; in experiment [8], 1.21. In addition, in experiment [1], the composite Z-score is 1.35 (inactive).
Turning to `C=CCNC(=O)[C@H]1[C@@H]2C(=O)O[C@@H](c3ccccc3)[C@@H](c3ccccc3)N2[C@@H](c2ccc(O)cc2)[C@]12C(=O)Nc1ccccc12`, the composite z-score was -0.118 with Albumin (Bos taurus); -0.278 in experiment [2]; -0.0681 in experiment [3]; 0.331 in experiment [4]; 0.45 in [5]; 0.219 in experiment [6]. Further, the composite z-score in the experiment on Sam68 (KHDRBS1) is 1.07; in experiment [7], -0.21; in experiment [8], 0.872. Moreover, the composite Z-score in experiment [1] is -0.139 (inactive).
Turning to `C=CC[C@H](O)c1ccc(O)c(F)c1`, the composite z-score with Albumin (Bos taurus) was -0.394; in [2], -0.849; in experiment [3] it was -0.157; in experiment [4], 0.828; in experiment [5], -0.268; in experiment [6], -0.0732. Also, the composite z-score is -1.45 in the experiment with Sam68 (KHDRBS1), -2.24 in experiment [7] and -1.09 in experiment [8]. For the same compound, the composite Z-score in experiment [1] was 0.404 (inactive).
Consider `CC(C)N1CC=CC23O[C@@H]4/C=C\CCCOC(=O)C4[C@H]2C(=O)N(C(C)CO)[C@@H]3C1=O` (stereo not given in full), for which the composite z-score was -0.446 in the experiment with Albumin (Bos taurus); -0.24 in experiment [2]; -0.177 in experiment [3]; 0.913 in [4]; 0.17 in experiment [5]; -0.443 in experiment [6]. Further, the composite z-score was -0.222 in the experiment on Sam68 (KHDRBS1), -0.956 in experiment [7] and -0.313 in [8]. Moreover, the composite Z-score in [1] was 0.0835 (inactive).
For `COCCOC(=O)N1C(=O)[C@@]2(c3cc(C#CCNC(N)=O)ccc31)[C@H](C(N)=O)[C@H]1C(=O)O[C@H](c3ccccc3)[C@H](c3ccccc3)N1[C@@H]2c1ccc(O)cc1`, the composite z-score is -0.153 with Albumin (Bos taurus); 0.153 in experiment [2]; 0.234 in [3]; 0.606 in experiment [4]; 0.609 in experiment [5]; -0.545 in experiment [6]. The values for the composite z-score (in the experiment with Sam68 (KHDRBS1); in experiment [7]; in experiment [8]) were -0.148, 0.267 and -0.267, respectively. For the same compound, in [1], the composite Z-score is 0.003 (inactive).
With `CC(C)C[C@@H]1NC(=O)[C@@H]2C[C@H](C(=O)NCCCCCNC(=O)CS)[C@H](c3ccc(O)cc3)N2C1=O`, the composite z-score with Albumin (Bos taurus) is -0.0368; in experiment [2], -0.101; in experiment [3], -0.104; in experiment [4] it was 0.36; in [5], 2.1; in experiment [6], -0.646. In addition, the composite z-score is 0.92 with Sam68 (KHDRBS1), 0.652 in experiment [7] and 0.374 in experiment [8]. In experiment [1], the composite Z-score is -0.442 (inactive).
Consider `C=CCN1C(=O)[C@]2(O[C@H](CCO)[C@@H]([Si](C)(C)c3ccc(OC)cc3)[C@@H]2C)c2cc(N3C(=O)c4ccccc4Oc4ccccc43)ccc21`, for which the composite z-score is 0.493 with Albumin (Bos taurus); -0.0328 in [2]; -0.125 in [3]; 0.467 in experiment [4]; 0.506 in experiment [5]; 0.199 in experiment [6]. Moreover, the figures for the composite z-score (with Sam68 (KHDRBS1); in [7]; in experiment [8]) were 1.11, -0.175 and 0.91, respectively. Further, the composite Z-score in experiment [1] is -0.0467 (inactive).
Take `COc1ccc(-c2cc3c(c(CCc4ccccc4)n2)[Si](C(C)C)(C(C)C)O[C@H]3c2ccccc2)cn1`: the composite z-score in the experiment with Albumin (Bos taurus) is -0.425; in [2], -0.0221; in experiment [3] it was -0.162; in experiment [4], -0.299; in experiment [5], -0.405; in experiment [6], 0.0028. Further, the composite z-score with Sam68 (KHDRBS1) was -0.605; in experiment [7], -0.315; in [8] it was 0.571. Further, the composite Z-score in [1] is -0.161 (inactive).
In the case of `C[N+](C)(C)CCCC[C@@H]1NC(=O)[C@H]2C[C@@H](C(=O)O)[C@@H](c3ccc(O)cc3)N2C1=O`, the composite z-score is -0.804 with Albumin (Bos taurus); -0.165 in [2]; -0.104 in [3]; 0.704 in experiment [4]; 1.4 in experiment [5]; 0.606 in experiment [6]. Besides, the results for the composite z-score (with Sam68 (KHDRBS1); in [7]; in experiment [8]) were 0.744, 0.616 and 0.905, respectively. Also, the composite Z-score in experiment [1] is -0.55 (inactive).
As for `O=C1O[C@H](c2ccccc2)[C@H](c2ccccc2)N2[C@H]1[C@@H](C(=O)N1CCN(c3ncccn3)CC1)[C@]1(C(=O)Nc3ccc(C#CC4(O)CCCCCC4)cc31)[C@H]2c1ccc(O)cc1`, the composite z-score with Albumin (Bos taurus) is 0.605; in experiment [2], 0.0556; in experiment [3] it was -0.162; in experiment [4] it was 0.673; in [5], 1.28; in [6], 0.329. For the same compound, the composite z-score in the experiment with Sam68 (KHDRBS1) is 1.31; in [7], -0.0362; in experiment [8], 0.946. Also, the composite Z-score in [1] is -0.019 (inactive).
As to `O=C1O[C@H](c2ccccc2)[C@H](c2ccccc2)N2[C@H]1[C@@H](C(=O)O)[C@]1(C(=O)Nc3ccc(C#CC4(O)CCCCCC4)cc31)[C@H]2c1ccccc1OCCO`, the composite z-score with Albumin (Bos taurus) was 0.9; in experiment [2], 0.451; in [3] it was 0.0979; in experiment [4], 0.487; in experiment [5] it was 1.27; in experiment [6], 0.774. Also, the composite z-score was determined as 1.32 with Sam68 (KHDRBS1), 0.0298 in experiment [7] and 1.14 in experiment [8]. Further, in experiment [1], the composite Z-score is 0.0463 (inactive).
